Measurements reported in PubChem BioAssay AID488835 (Broad Institute, 2010).
Screen size: about 1,400 compounds; about 140 (10%) were called active.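 Rule for the calls: active = Half-maximal inhibitory dose from the fit at or below ten times the top valid tested dose; inconclusive = Invalid fit, or flat curve showing 30 to 70% inhibition; inactive = the rest.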 A selection follows. Measured potencies and affinities stand elsewhere.

What follows are compounds tested against Lysine-specific demethylase 4C (Homo sapiens) (UniProt Q9H3R0) (assay: GASC-1 (JMJD2C) histone demethylase inhibitors, dose response, biochemical, DELFIA europium, cherry-picked samples (AID 488835;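 note: signal is the H3K9me2 demethylation product detected by a dimethyl-specific antibody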)). Conditions: GST-JMJD2C(1-420), H3K9me3 demethylation; series mostly up to 6 µM; activity change, negative = inhibition: at the top concentration.
Sequence of Lysine-specific demethylase 4C (Homo sapiens) (Q9H3R0 1-420 limits assumed): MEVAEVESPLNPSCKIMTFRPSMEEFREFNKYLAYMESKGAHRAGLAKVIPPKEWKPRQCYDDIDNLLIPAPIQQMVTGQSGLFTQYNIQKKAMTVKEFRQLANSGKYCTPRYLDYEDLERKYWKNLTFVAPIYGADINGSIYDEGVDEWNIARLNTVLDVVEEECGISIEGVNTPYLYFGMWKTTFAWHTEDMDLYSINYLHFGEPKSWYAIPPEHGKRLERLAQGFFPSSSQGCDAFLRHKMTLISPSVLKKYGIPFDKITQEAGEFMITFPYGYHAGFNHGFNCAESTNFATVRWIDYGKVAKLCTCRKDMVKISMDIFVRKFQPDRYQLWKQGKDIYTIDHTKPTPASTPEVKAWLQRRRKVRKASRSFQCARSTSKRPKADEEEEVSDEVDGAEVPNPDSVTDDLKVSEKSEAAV

Activity change, negative = inhibition, inactive:
CCCc1cc(=O)[nH]c(SCC(=O)Nc2cc(S(=O)(=O)N(CC)c3ccccc3)ccc2Cl)n1 1.6%
Cc1ccc(C(=O)Nc2sc3c(c2C(=O)O)CCCC3)o1 1.03%
CN(C)CCCN1C(=O)C(=O)/C(=C(/O)c2ccncc2)C1c1ccccc1 (configuration not stated) 10.2%
Cc1cc(C(=O)OCc2nnc(-c3ccccc3)o2)c(C)n1-c1ccccc1 -4.32%
COc1ccc(C(=O)OCC(=O)c2ccccc2)cc1S(=O)(=O)N1CCOCC1 6.12%
Cc1ccc(C2CC(c3cccc(Br)c3)Nc3nnnn32)cc1 (configuration not stated) 0.226%
Cc1cc(N(CN2CCCC2=O)C(=O)c2ccc(F)cc2)no1 3.57%
COC(=O)[C@]1(C)N[C@H](CN(C)C(=O)NC(C)C)[C@@H]2C(=O)N(Cc3ccccc3)C(=O)[C@@H]21 0.422%
COc1ccc(NC(=O)Nc2ccc3c(c2)C(=O)N([C@H](C)CO)C[C@H](C)[C@@H](CN(C)S(=O)(=O)c2cccs2)O3)cc1 8.17%
CC(C)NC(=O)Nc1ccc2c(c1)C(=O)N([C@H](C)CO)C[C@@H](C)[C@@H](CN(C)C(=O)NC1CCCCC1)O2 1.53%
CCCn1nnnc1SCC(=O)NNC(=O)c1ccco1 -3.08% [at 1.6 µM]
CCCn1c(SCC(=O)Nc2c(C)cccc2CC)nnc1C(C)C 7.38%
Cc1cc(OC(=O)N2CCOCC2)cc(C)c1Cl 3.18%
CC1CN(Cc2ccccc2)c2nc3c(c(=O)n(C)c(=O)n3C)n2C1 (configuration not stated) 4.53%
OC1(c2cccc(F)c2)CCN(Cc2ccncc2)CC1 4.04%
COc1ccc(CCC(=O)Nc2sccc2C#N)cc1 -2.95%
CCOC(=O)CNC(=O)CNC(=O)c1ccc(OC)cc1 0.278%
COc1ccc(CCNC(=O)COC(=O)c2ccc(Br)o2)cc1 1.54%
COc1cc(-c2nc(-c3cccc(C)c3)no2)cc(OC)c1OC -3.71%
Cc1[nH]n2c(=O)c3c(nc2c1-c1ccccc1)CCCC3 -5.83%
CCOC(=O)C1=C(C)NC(=O)NC1c1ccc(Br)s1 (configuration not stated) -6.07%
CCOC(=O)C1=C(c2ccccc2)NC(=O)NC1c1ccc(O)c(OCC)c1 (configuration not stated) 0.617%
O=C(c1cccc(-n2cccc2)c1)N1CCN(S(=O)(=O)c2c(F)cccc2F)CC1 -0.611%
CC(=O)N1CCN(c2ccc([N+](=O)[O-])c(-n3nc(C)cc3C)c2)CC1 3.15%
Cc1ccc(S(=O)(=O)NC(=O)NC(C)Cc2ccccc2)cc1 (configuration not stated) 0.87%
COc1ccc(NC(=O)N(C)C[C@H]2Oc3c(NS(=O)(=O)c4cn(C)cn4)cccc3C(=O)N([C@H](C)CO)C[C@@H]2C)cc1 3.1%
Nc1ncnc2c1ncn2[C@@H]1O[C@H](CNCC#Cc2ccccc2)[C@@H](O)[C@H]1O 2.42%
